The values that follow come from PubChem BioAssay AID1851 (National Center for Advancing Translational Sciences (NCATS), 2009).

The campaign covered roughly 16,000 compounds. About 5,800 (36%) were called active. About 23% were inconclusive and are not listed. Some of the results follow. Values without a mark were called inactive. The call rests on the fitted dose curve; in most records, active means well fitted curve in the direction sought with a large enough effect; inconclusive means small, poorly fitted or top-dose-only effect, or effect the other way; inactive means no such curve, though single readings can be large or run the other way.
On the % scale 0 is the no-effect control and ±100 the full control effect.

Sequence of Cytochrome P450 2C19 (Homo sapiens) (P33261 whole entry, looked up): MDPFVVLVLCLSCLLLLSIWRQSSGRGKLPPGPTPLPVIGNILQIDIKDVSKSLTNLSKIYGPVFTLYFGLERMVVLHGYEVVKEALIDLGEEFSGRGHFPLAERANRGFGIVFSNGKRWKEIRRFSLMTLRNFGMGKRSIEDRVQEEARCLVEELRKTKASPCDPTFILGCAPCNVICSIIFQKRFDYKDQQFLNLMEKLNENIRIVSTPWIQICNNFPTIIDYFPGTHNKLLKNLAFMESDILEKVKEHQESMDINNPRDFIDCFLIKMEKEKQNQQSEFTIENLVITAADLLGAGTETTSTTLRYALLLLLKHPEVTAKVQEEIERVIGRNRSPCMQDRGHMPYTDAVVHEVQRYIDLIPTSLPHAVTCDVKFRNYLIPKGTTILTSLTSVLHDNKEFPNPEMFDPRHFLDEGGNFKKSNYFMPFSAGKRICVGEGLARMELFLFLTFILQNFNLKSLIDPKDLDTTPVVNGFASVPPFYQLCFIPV

This assay addresses Cytochrome P450 2C19 (Homo sapiens) (UniProt P33261). Kind of assay: Cytochrome panel assay with activity outcomes. Particulars: recombinant CYP, pro-luciferin dealkylation, luminescence, p450-cyp2c19; series mostly up to 57.1 µM; activity, negative = inhibition: at the top concentration.
Regarding `N#CC(=C1CCCC1)c1nc(-c2ccccc2)cs1`, the AC50 (in general, the concentration giving half of the maximal activity seen) was 1.41 µM (active).

As to `Clc1cccc(N/N=C/c2ccc(N3CCOCC3)cc2)c1`, the AC50 is 10 µM (active).

As to `CCn1c(SCc2nc3ccccc3[nH]2)nnc1-c1ccc(OC)cc1`, the AC50 is 2.51 µM (active).

Turning to `c1ccc(-c2nnc(SCc3nc4ccccc4[nH]3)n2Cc2ccco2)cc1`, the half-maximal activity concentration (AC50) was 2.51 µM (active).

As to `CCc1ccccc1NC(=O)c1nnn(CC(=O)Nc2ccccc2C)c1N`, the “activity, negative = inhibition” value is -8.56%.

With `COCC(=O)N1CCC2(CCCN(c3ncccn3)C2)CC1`, the “activity, negative = inhibition” value is -0.728%.

For the compound `C[C@]1(c2ccccc2)O[C@@H]2C[C@@H]3[C@@H]4CCC5=CC(=O)C=C[C@@]5(C)[C@]4(F)[C@H](O)C[C@]3(C)[C@@]2(C(=O)CO)O1`, the activity, negative = inhibition is -7.02% [at 11.4 µM].

In the case of `O=C1CC(c2ccc3c(c2)OCO3)Sc2nc3ccccc3n21` (stereo not given), the AC50 was 2 µM (active).

With `Clc1ccc(SCc2cc(-c3ccccc3)no2)cc1`, the AC50 was 1.12 µM (active).

On to `CC1(O)c2ccccc2C(=O)N1CCc1ccccc1F` (stereo not given), for which the concentration at half-maximal activity (AC50) is 0.251 µM (active).

For `Cc1sc2nc(C3CC3)nc(SCC(=O)N3CC(=O)Nc4ccccc43)c2c1C`, the concentration at half-maximal activity (AC50) was 3.98 µM (active).

Regarding `Fc1ccc(Nc2nc(-c3ccoc3)nc3ccccc23)cc1`, the “activity, negative = inhibition” value is -38.8%.

On to `O=C(c1ccco1)N1CCN(c2cc(=O)n(C3CCCCC3)c(=O)[nH]2)CC1`, for which the “activity, negative = inhibition” value was -38.6%.

`COc1ccc(/C=N\NC(=O)C2C(=O)NCC2c2ccccc2)cc1O` (stereo not given): the “activity, negative = inhibition” value was -11.8%.

For the compound `CN1CCN(c2ncncc2-c2ccc(C(=O)N(C)C)cc2)CC1`, the “activity, negative = inhibition” value was -10.9%.

On to `COc1ccc2nc(SCC(=O)c3ccco3)[nH]c2c1`, for which the concentration at half-maximal activity (AC50) is 14.1 µM (active).

As to `COc1ccc(CCNC(=O)Cn2c(=O)oc3ccccc32)cc1OC`, the “activity, negative = inhibition” value is -24.7%.

In the case of `Nc1ncnc2c([C@@H]3O[C@@H](CO)[C@H](O)[C@@H]3O)nsc12`, the “activity, negative = inhibition” value is 20.7% [at 11.4 µM].

With `CCc1nc(SCC(=O)NNC(=O)C2CCCCC2)c2ccccc2n1`, the “activity, negative = inhibition” value is 4.97%.

On to `CCOc1c(Cl)cc(C(=O)Nc2ccccc2-c2ccccc2)cc1Cl`, for which the half-maximal activity concentration (AC50) is 2.51 µM (active).

Regarding `CN(C)c1ncc2nc(-c3cc(F)cc(F)c3)c(=O)n(CCC#N)c2n1`, the “activity, negative = inhibition” value was 13.1%.

As for `CCNc1ncc2nc(-c3cccs3)c(=O)n(C)c2n1`, the “activity, negative = inhibition” value is 2.33%.

With `CN(C)CCCN1c2ccccc2C(C)(C)c2ccccc21`, the activity, negative = inhibition is 1.8% [at 11.4 µM].

Turning to `O=C(CSCc1c(F)cccc1Cl)NCC1CCCO1` (stereo not given), the AC50 was 11.2 µM (active).

For the compound `Cn1c(CCNC(=O)c2ccccc2Cl)n[nH]c1=S`, the “activity, negative = inhibition” value was 22.3%.

`NNC(=O)Cc1cccnc1`: the activity, negative = inhibition is 7.22% [at 11.4 µM].

As for `Cn1c(=S)c2[nH]c(SCCCc3ccccc3)nc2n(C)c1=O`, the activity, negative = inhibition was -28.4% [at 11.4 µM].

In the case of `FC(F)(F)c1ccccc1-c1nccc(NCc2ccccc2)n1`, the AC50 is 6.31 µM (active).

Regarding `C(=N\N1CCN(C2c3ccccc3-c3ccccc32)CC1)/c1cccnc1`, the AC50 was 0.251 µM (active).

In the case of `Cc1ccc(NC(=S)/C(=C(\[O-])c2ccc(C)c([N+](=O)[O-])c2)[n+]2ccccc2)cc1C`, the AC50 was 7.94 µM (active).

`COCCn1c(C)cc2c(c1=O)C(c1ccccc1F)C(C#N)=C(N)O2` (stereo not given): the “activity, negative = inhibition” value is 17.4%.

Take `COc1ccc(OC)c2[nH]c(=O)c(CCNC(=O)c3ccc(S(=O)(=O)N4CCCC4)cc3)cc12`: the AC50 was 11.2 µM (active).

As to `Clc1cccc(Nc2ncnc3ccc(Br)cc23)c1`, the concentration at half-maximal activity (AC50) is 5.01 µM (active).

As for `C[C@@H](C(=O)Nc1ccc2ccccc2c1)[C@@H]1C[C@@]1(C)[C@@H](NS(=O)(=O)c1ccc(-c2ccccc2)cc1)c1ccccc1`, the “activity, negative = inhibition” value is 5.27%.

For `O=c1c2ccccc2c(-c2ccccc2)nn1-c1ccc(Cl)c(Cl)c1`, the half-maximal activity concentration (AC50) was 2.51 µM (active).

As to `O=C(O)[C@@H]1CCCN1`, the “activity, negative = inhibition” value was 19.4% [at 11.4 µM].

As for `O=C1C2CCCN2C(c2ccc(F)cc2)N1c1nccs1` (stereo not given), the half-maximal activity concentration (AC50) was 14.1 µM (active).

For `O=C(c1ccncc1)N1CCC[C@@]2(CCN(c3ccccn3)C2)C1`, the AC50 was 6.31 µM (active).

For `CN(CCC#N)C(=O)c1ccc(CNS(=O)(=O)c2ccc(F)cc2)cc1`, the AC50 is 17.8 µM (active).

As to `CC(=O)NNc1cccc(Cl)n1`, the “activity, negative = inhibition” value was 11.9%.

As to `COCC(=O)O[C@]1(CCN(C)CCCc2nc3ccccc3[nH]2)CCc2cc(F)ccc2[C@@H]1C(C)C`, the AC50 result is “inactive”.

As for `COC(=O)[C@@]1(Cc2ccc(OC)cc2)[C@H]2c3cc(C(=O)N4CCCC4)n(CCCNc4ncc(C(F)(F)F)cc4Cl)c3C[C@H]2CN1C(=O)c1ccccc1`, the concentration at half-maximal activity (AC50) was 3.16 µM (active).

For the compound `CCc1nnc(NC(=O)C2Cc3ccccc3CN2S(=O)(=O)c2ccc(C)cc2)s1` (stereo not given), the AC50 was 0.631 µM (active).

In the case of `Cc1nc2cnc(N3CCOCC3)nc2n(Cc2cccs2)c1=O`, the “activity, negative = inhibition” value was -25.7%.

Consider `COc1cc(C)ccc1OCCCOc1ccccc1Br`, for which the AC50 is 0.501 µM (active).

With `CCCCN1CCC(CCC(=O)c2cc(Cl)c(N)cc2OC)CC1`, the “activity, negative = inhibition” value was -9.04%.

For the compound `Cc1cc([N+](=O)[O-])nn1CC(=O)NNC(=S)Nc1ccc(F)cc1`, the “activity, negative = inhibition” value is -23.1%.

In the case of `Cn1c(=O)c(-c2ccc(Cl)cc2)nc2cnc(Nc3ccccc3)nc21`, the “activity, negative = inhibition” value was 6.65%.

In the case of `COc1ccc(CNc2ncnc3ccc(-c4ccccc4C#N)cc23)c(OC)c1`, the “activity, negative = inhibition” value was -22%.

On to `N#Cc1c(-c2ccccc2)no[n+]1[O-]`, for which the “activity, negative = inhibition” value was -4.21%.

For `CC(C)C(=O)Nc1ccc(Sc2ccc(F)cc2)cc1`, the concentration at half-maximal activity (AC50) is 7.94 µM (active).

Consider `COc1ccc2[nH]cc(CCNc3cc(-c4cccc(C#N)c4)ncn3)c2c1`, for which the AC50 was 7.94 µM (active).

Regarding `N#Cc1c(-c2ccc3c(c2)OCO3)ccn2nc(-c3cccc(C(F)(F)F)c3)nc12`, the AC50 is 2.51 µM (active).

For the compound `Cc1sc(NC(=O)c2ccco2)c(C(c2cccnc2)N2CCCC2)c1C` (stereo not given), the AC50 was 11.2 µM (active).

As for `COc1ccc(/C=N/NC(N)=S)cc1OC(=O)c1cccc2ccccc12`, the AC50 was 2 µM (active).

With `Cc1ccc(S(=O)(=O)NC(=O)Nc2ncn[nH]2)cc1`, the activity, negative = inhibition is 37.1% [at 11.4 µM].

For the compound `Cc1cnc(CNc2nc(-c3ccoc3)nc3ccccc23)cn1`, the “activity, negative = inhibition” value is -27.9%.

For the compound `Cc1ccc(C)c(N2CCN(C(=O)c3ccc4nc(-c5ccco5)c(-c5ccco5)nc4c3)CC2)c1`, the AC50 was 8.91 µM (active).

Turning to `COc1cccc2c(=O)c(C(=O)NCc3cccs3)c[nH]c12`, the half-maximal activity concentration (AC50) is 7.94 µM (active).

Turning to `CCCCn1c(SCC(=O)N2CCCC2)nc2c1c(=O)n(C)c(=O)n2C`, the “activity, negative = inhibition” value was -31.9%.

On to `O=C(Oc1ccccc1)N1CCC2(CCCN(c3ccc(-c4ccccc4)cc3)C2)CC1`, for which the “activity, negative = inhibition” value was 3%.

In the case of `O=C(OC(C(=O)O)C(OC(=O)c1ccccc1)C(=O)NCc1ccccc1)c1ccccc1` (stereo not given), the “activity, negative = inhibition” value is 1.03%.

As for `O=C(c1cccc(F)c1)N1CCC2(CCCN(c3ncccn3)C2)CC1`, the AC50 was 6.31 µM (active).

Regarding `COc1ccc(-c2c(C)oc3c(CN4CCN(CCO)CC4)c(O)ccc3c2=O)cc1OC`, the “activity, negative = inhibition” value is -21.7%.

For the compound `Cc1nn(C)c(Cl)c1NC(=O)OCc1ccc(Cl)cc1Cl`, the AC50 is 2.24 µM (active).

As to `Cc1cnc(CNc2ncncc2-c2cccc(C#N)c2)cn1`, the “activity, negative = inhibition” value is 19.9%.

As for `CCN1CCC[C@@H]1CNC(=O)c1cc(S(N)(=O)=O)ccc1OC`, the “activity, negative = inhibition” value is -20.4%.

In the case of `O=C1Nc2ccccc2Nc2ncccc21`, the “activity, negative = inhibition” value was -12.3%.

With `Cc1ccc(-n2[nH]c(C)c(C=Nc3ccc4[nH]c(=O)[nH]c4c3)c2=O)cc1C`, the “activity, negative = inhibition” value was -6.05%.

Take `COc1cccc(-c2nccc(NCc3cnc(C)cn3)n2)c1`: the “activity, negative = inhibition” value is -39.6%.
